DENV2 CPE rescue: inhibitors of DENV2 cytopathic effect, primary screen, cell-based, plate reader, single concentration; DENV2-infected cells, cytopathic effect rescue; CPE inhibition, % at 9.99 µM; hit rate 1.7% among 350,000; in the data active = CPE inhibition above about 20%, passing the limit was not always enough; inconclusive = no clear call, values can overlap the other calls; tested in BHK-21 cells;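 note: 0% = median of neutral control wells and 100% = median of positive control wells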
Rtt109 HAT inh: inhibitors of C. albicans Rtt109/Vps75 HAT, primary screen, biochemical, ThioGlo CoA-SH fluorescence, plate reader | Histone acetyltransferase RTT109 (Candida albicans (strain SC5314 / ATCC MYA-2876)), … | purified Rtt109/Vps75, 4 h | inhibition, % at 34.9 µM | hit rate 0.16% among 330,000 | AID 540336, 2011;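 active = inhibition of at least 50% in every replicate; inconclusive = best replicate reaches 50% inhibition but some replicates fall short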
Target sequence (Q5AAJ8 whole entry, looked up): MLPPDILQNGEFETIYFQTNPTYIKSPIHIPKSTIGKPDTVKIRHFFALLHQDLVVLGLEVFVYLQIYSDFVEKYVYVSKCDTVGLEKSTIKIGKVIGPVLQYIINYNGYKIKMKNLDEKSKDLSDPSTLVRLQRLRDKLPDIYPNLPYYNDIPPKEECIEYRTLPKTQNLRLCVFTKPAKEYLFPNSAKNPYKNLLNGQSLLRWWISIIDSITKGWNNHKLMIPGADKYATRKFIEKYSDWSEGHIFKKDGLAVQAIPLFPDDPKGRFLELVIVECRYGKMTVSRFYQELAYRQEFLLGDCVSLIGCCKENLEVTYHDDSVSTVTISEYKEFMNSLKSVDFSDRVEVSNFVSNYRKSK
ERp5 block: inhibitors of ERp5-driven insulin aggregation, primary screen, biochemical, turbidity, absorbance 650 nm, single point; hit rate 0.05% among 350,000; 90 min; Protein disulfide-isomerase A6 (Homo sapiens), Q15084; inhibition, % at 9.99 µM;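 active = mean replicate inhibition above about 25%, with every replicate also reaching it, limit read from the data, passing the limit was not always enough; inconclusive = only one of those two criteria met; inactive = neither criterion met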
PDI turbidity: inhibitors of human PDI, primary screen, biochemical, turbidity, single point, plate reader. Protein disulfide-isomerase (Homo sapiens), P07237. PDI insulin aggregation turbidity, A650, 90 min. inhibition, % at 10 µM. hit rate 0.052% among 350,000. AID 588391, 2011;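 active = mean inhibition across replicates of 30% or more, whatever share of single replicates reach that level; inconclusive = mean inhibition below 30% while every single replicate reaches 30%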
SIRT5 block: SIRT5 desuccinylase inhibitors, primary screen, biochemical, fluorescence imaging, single point, set 5; NAD-dependent protein deacylase sirtuin-5, mitochondrial (Homo sapiens), Q9NXA8; Purified SirT5, succinyl-peptide AMC, trypsin-coupled fluorescence; inhibition, % at 15 µM; hit rate 1.1% among 330,000; AID 652115, 2013; in the data active = inhibition above about 15%; inconclusive = no clear call, values can overlap the other calls
Target sequence (Q9NXA8 whole entry, looked up): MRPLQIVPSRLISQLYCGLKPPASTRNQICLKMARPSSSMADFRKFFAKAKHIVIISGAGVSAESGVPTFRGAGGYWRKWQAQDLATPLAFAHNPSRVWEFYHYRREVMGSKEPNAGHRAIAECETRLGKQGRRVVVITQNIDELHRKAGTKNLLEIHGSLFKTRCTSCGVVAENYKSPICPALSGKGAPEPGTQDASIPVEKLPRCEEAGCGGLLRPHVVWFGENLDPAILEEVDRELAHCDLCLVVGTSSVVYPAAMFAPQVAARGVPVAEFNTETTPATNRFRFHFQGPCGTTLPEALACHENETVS
The depositor's hits bear a star; ? = inconclusive; / = no result given; ! = not confirmed by another sample. The list is not random: actives were taken first. Their share in the collection is about 2.3%.

SMILES	DENV2 CPE rescue	Rtt109 HAT inh	ERp5 block	PDI turbidity	SIRT5 block
C[C@@H]1CN([C@H](C)CO)C(=O)c2cc(C#Cc3ccccc3)cnc2O[C@@H]1CN(C)C(=O)CCN1CCCCC1	-6.6	/	-0.7	/	4.3
CC(=O)NC(Cc1ccccc1)Cc1ccccc1	-5.2	2.9	1.0	17.5	-0.3
C[C@@H]1CCCCO[C@@H](CN(C)S(=O)(=O)c2ccc(Cl)cc2)[C@H](C)CN([C@H](C)CO)C(=O)c2cc(NC(=O)Cc3ccccc3)ccc2O1	14.2	/	2.1	/	9.9
C[C@H](CO)N1C[C@H](C)[C@@H](CN(C)Cc2ccc(Oc3ccccc3)cc2)Oc2ccc(NC(=O)CCC(F)(F)F)cc2C1=O	?	/	3.8	/	-1.2
C[C@@H]1CN([C@@H](C)CO)C(=O)c2cccc(NC(=O)Nc3ccc4c(c3)OCO4)c2O[C@@H]1CN(C)C	23.5*	/	7.9	/	-0.4
COc1ccc(NC(=O)N(C)C[C@H]2Oc3c(NS(=O)(=O)c4ccc(Cl)cc4)cccc3C(=O)N([C@@H](C)CO)C[C@H]2C)cc1	?	/	-3.2	/	5.0
CC(=O)NC(Cc1ccccc1)C(=O)O (stereo not given)	56.3*	-3.6	4.5	/	2.1
O=C(CN1CCOCC1)NCC[C@H]1CC[C@@H](NS(=O)(=O)c2ccc(Cl)cc2)[C@@H](CO)O1	7.2	/	-2.3	/	32.3*
Cc1cccc(C)c1NC(=O)N1CC=CCC1	6.8	2.9	0.9	-8.2	-2.0
C[C@H](CO)N1C[C@H](C)[C@H](CN(C)CC2CCOCC2)Oc2ncc(-c3cccc(F)c3)cc2C1=O	1.2	/	-0.3	/	-0.6
C[C@@H]1CN([C@H](C)CO)C(=O)c2cc(NC(=O)CCC(F)(F)F)ccc2O[C@H]1CN(C)Cc1ccc(C(=O)Nc2ccccc2N)cc1	20.3*	/	-6.0	/	/
COc1ccc2c3c(n(C)c2c1)[C@@H](CO)N(C(=O)CC1CC1)CC31CCN(C(=O)C2CCC2)CC1	7.4	/	/	/	/
CN1CCN(C(=O)C[C@@H]2CC[C@@H]3[C@H](COC[C@H](O)CN3Cc3cccc(F)c3)O2)CC1	-5.1	/	0.1	/	2.6
C[C@@H]1CCCCO[C@@H](CN(C)C(=O)c2ccccc2)[C@H](C)CN([C@@H](C)CO)C(=O)c2cc(NC(=O)Nc3ccc(F)cc3)ccc2O1	9.4	/	-4.4	/	6.7
CNC[C@H]1Oc2ccc(NC(=O)CCCN(C)C)cc2C(=O)N([C@H](C)CO)C[C@@H]1C	3.7	/	0.3	/	-3.5
O=C(C[C@@H]1C=C[C@@H](NC(=O)c2ccncc2)[C@H](CO)O1)Nc1ccccc1	34.7*	/	20.0	/	-1.5
COc1ccc(-n2nc(C(=O)NCC(=O)NCCCN3CCCCCC3)c3ccccc3c2=O)cc1Cl	5.1	12.0	-2.1	1.2	-5.4
CCOc1ccccc1NC(=O)COC(=O)C1CC(=O)N(c2c(C)cccc2C)C1 (stereo not given)	10.9	-13.2	4.0	9.7	19.1*
COc1ccc(S(=O)(=O)Nc2ccc3c(c2)CC(=O)N([C@@H](C)CO)C[C@@H](C)[C@H](CN(C)C(=O)Nc2cccc4ccccc24)O3)cc1	2.8	/	/	/	-1.2
CCOC(=O)C1(CC2CC2)CCN(Cc2cn[nH]c2-c2cccc(F)c2)CC1	/	-5.3	-1.1	0.8	17.1*
O=C(C[C@@H]1CC[C@H]2[C@@H](COC[C@@H](O)CN2C(=O)Nc2ccc(Cl)c(Cl)c2)O1)NCc1ccc(Cl)cc1	-15.8	/	-2.1	/	3.5
COc1ccc(S(=O)(=O)N(C)C[C@H]2OCc3cnnn3CCCC(=O)N([C@@H](C)CO)C[C@H]2C)cc1	63.9*!	/	-1.5	-2.1	0.0
COc1ccccc1C(=O)Nc1ccc(Br)c2cccnc12	-3.6	-12.5	4.1	-5.8	-1.6
O=c1cc(O)c2sc3nc4c(c(C(F)(F)F)c3c2[nH]1)CCCCC4	-2.7	-3.7	0.4	-12.5	16.6*
O=C(CNC(=O)c1ccc(Br)o1)NC12CC3CC(CC(C3)C1)C2	-5.5	57.6*	2.5	-10.9	-1.1
SMILES	DENV2 CPE rescue	Rtt109 HAT inh	ERp5 block	PDI turbidity	SIRT5 block
C[C@H](CO)N1C[C@H](C)[C@@H](CN(C)CC2CCCCC2)Oc2ccc(NC(=O)Nc3ccc(F)cc3)cc2C1=O	27.2*	/	-0.2	/	6.5
COc1ccc(S(=O)(=O)Nc2ccc3c(c2)C(=O)N([C@@H](C)CO)C[C@@H](C)[C@@H](CN(C)C(=O)c2ccccc2)OCCCC[C@@H](C)O3)cc1	-2.1	/	7.6	/	-0.8
O=C(NN1C(=O)CSC1=S)C(=O)NN1C(=O)CSC1=S	5.0	9.5	4.0	1.8	49.8*
O=C([C@@H]1CC=C[C@@H]2CCN(C3CCCCC3)C(=O)[C@@H]21)N1CCN(c2ccccc2)CC1	?	4.6	1.3	-4.0	/
C[C@H]1CN([C@@H](C)CO)C(=O)c2cccc(NC(=O)CCCCCC(=O)Nc3ccccc3N)c2O[C@H]1CN(C)S(C)(=O)=O	-3.1	/	-5.7	/	/
C[C@H]1CN([C@@H](C)CO)C(=O)c2cccc(NC(=O)C3CCCCC3)c2O[C@@H]1CN(C)Cc1ccc(C(=O)Nc2ccccc2N)cc1	80.1*	/	-20.8	/	1.0
C[C@H]1CN([C@@H](C)CO)C(=O)c2cc(C3=CCCCC3)cnc2O[C@H]1CN(C)C(=O)NC1CCCC1	-6.7	/	-0.2	/	2.8
Cc1ccc(S(=O)(=O)N2CCC(C(=O)OCC(=O)N(C)Cc3ccccc3)CC2)cc1C	-4.6	26.0	2.9	-0.9	20.4*
C[C@H](CO)N1C[C@H](C)[C@@H](CN(C)C(=O)C2CCCCC2)OCCCC[C@H](C)Oc2ccc(NC(=O)Nc3ccc(F)cc3)cc2C1=O	2.5	/	1.5	/	21.9*
C[C@H]1CN([C@@H](C)CO)C(=O)c2cccc(NS(=O)(=O)c3ccccc3)c2O[C@H]1CN(C)Cc1ccccc1	10.1	/	6.8	/	-1.9
Cc1ccc(C(=O)NCC(=O)NC2CCCCCC2)cc1	2.0	61.5*	-3.0	-5.4	-5.4
Cc1noc(C)c1NC(=O)Nc1ccc2c(c1)C(=O)N([C@@H](C)CO)C[C@H](C)[C@H](CN(C)Cc1ccncc1)OCCCC[C@H](C)O2	?	/	0.6	/	-3.8
COc1ccccc1-c1cc(C(=O)NC(C)C)no1	2.3	14.1	-1.8	-5.6	21.9*
C[C@H]1CN([C@@H](C)CO)C(=O)c2ccccc2-c2ccccc2CO[C@H]1CN(C)S(=O)(=O)c1ccsc1	2.5	/	-1.4	/	-4.1
O=C(C[C@@H]1C=C[C@@H](NC(=O)C2CCC2)[C@@H](CO)O1)NCc1ccncc1	-0.3	/	-5.7	/	4.0
CC(=O)c1cccc(CN2CCN(CCc3ccccc3)C(CCO)C2)c1 (stereo not given)	1.2	0.5	0.4	-3.1	-0.9
C[C@H]1CN([C@@H](C)CO)C(=O)Cc2cc(NS(=O)(=O)c3cccs3)ccc2O[C@H]1CN(C)Cc1ccc2c(c1)OCO2	103.8*	/	0.5	/	2.2
COC(=O)CC1(C(=O)OC)Oc2ccccc2C(=O)N1c1ccc(F)cc1F (stereo not given)	-2.2	57.2*	-2.4	-0.9	-0.1
COc1ccc2c3c([nH]c2c1)[C@@H](CO)N(Cc1cccc(F)c1)CC31CN(Cc2ccccn2)C1	38.8*	/	-8.0	/	0.1

From PubChem
